Data taken from PubChem BioAssay (NCI).
Compounds without any hit were thinned out: in the full panel of roughly 83,000, 20% have a hit.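 Cells were grown in 96-well plates and exposed to the test compound at a single concentration for 48 hours; results are reported as percent growth, with values below 10 considered active.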 A number with no mark means an inactive call. Active and inactive are the calls of the source.

What was measured:
Test in all cases: NCI-60 one-dose screen, 48 h (100 = growth as untreated, 0 = no growth, -100 = all killed)
Settings in all cases: 10 µM unless noted
[1] = tested on: SK-MEL-2 melanoma
[2] = tested on: EKVX NSCLC
[3] = tested on: SN12C renal
[4] = tested on: UO-31 renal
[5] = tested on: TK-10 renal
[6] = tested on: ACHN renal
[7] = tested on: CAKI-1 renal
[8] = tested on: A498 renal
[9] = tested on: CCRF-CEM leukemia
[10] = tested on: MOLT-4 leukemia
[11] = tested on: SR leukemia
[12] = tested on: RPMI-8226 leukemia
[13] = tested on: OVCAR-8 ovarian
[14] = tested on: OVCAR-5 ovarian
[15] = tested on: OVCAR-4 ovarian
[16] = tested on: SK-OV-3 ovarian
[17] = tested on: IGROV1 ovarian
[18] = tested on: OVCAR-3 ovarian
[19] = tested on: NCI/ADR-RES ovarian
[20] = tested on: HS 578T breast

SMILES	growth [1]	growth [2]	growth [3]	growth [4]	growth [5]	growth [6]	growth [7]	growth [8]	growth [9]	growth [10]	growth [11]	growth [12]	growth [13]	growth [14]	growth [15]	growth [16]	growth [17]	growth [18]	growth [19]	growth [20]
N#Cc1c(-c2cccc3ccccc23)cc(-c2cccc(OCC(=O)O)c2)[nH]c1=O	115%	93.5%	96.8%	71.3%	104%	100%	74.2%	99.3%	96.8%	85.7%	87.2%	96.5%	98.9%	89.9%	91.9%	108%	110%	104%	99%	
CC1=C(C(=O)c2ccccc2)C(c2cccc(Cl)c2Cl)n2c(nc3ccccc32)N1 (stereo not drawn)	76%	46.3%	53.6%	67.7%	102%	71.9%	47%	116%	40.5%	45.6%	39.2%	86%	26.3%	60.3%	65.2%	33.7%	77.7%	35.5%	19.1%	
CC1(C)CC[C@]2(C(=O)O)CC[C@]3(C)C(=CCC4[C@@]5(C)C[C@@H](O)[C@@H]6OC(c7ccco7)OC[C@@]6(C)C5CC[C@]43C)C2C1 (stereo partly drawn)	-23.4% (active)	22.8%	20%	22.7%	29.2%	7.44% (active)	33.1%	62.4%	21.7%	21%	18.2%	15%	26.9%	65.4%	47.9%	75.6%	31.6%	20.5%	35.6%	31.2%
CCOC(=O)C1=C(N)N(c2ccccc2)C2=C(C(=O)CC(C)(C)C2)C1c1cccc(Cl)c1Cl (stereo not drawn)	86.5%	57.5%	63%	75.5%	95.2%	57.9%	47.4%	128%	54.8%	39.5%	56.3%	50.7%	59.4%	87.6%	65.8%	82%	83.6%	87.4%	51%	
Cc1cc2nc3c4ccccc4n(CCNCCN(C)C)c3nc2cc1C	25.4%	73.2%	25.3%	-16.5% (active)	54.5%	11%	14.1%	75.4%	21.7%	4.83% (active)	-1.38% (active)	-25.9% (active)	24.2%	39.5%	33%	68.8%	20%	40.5%	24.6%	44.9%
C(=C\c1cc(/C=C/c2ccccc2)c2ccccc2n1)/c1ccccc1	122%	100%	76.8%	88.5%	106%	107%	94.2%	132%	60.8%	32.1%	36.7%	25.3%	78.4%	136%	98.6%	121%	118%	103%	69.7%	
OCC1(CCCc2ccccc2)CCCN(c2nccc3ccccc23)C1 (stereo not drawn)	30.7%	23.4%	44.4%	26.9%	50.1%	51.8%	38.6%	63.3%	49.2%	32.3%	12.1%	5.11% (active)	23.1%	62.4%	32.8%	57.7%	62.2%	45.6%	11.8%	42%
N#Cc1c(-c2ccccc2Cl)cc(-c2ccc3ccccc3c2)[nH]c1=O	95.4%	41.1%	0.758% (active)	0.793% (active)	-0.132% (active)	9.07% (active)	25.1%	-29.6% (active)	56.8%	56.1%	48.9%	61.5%	12.2%	44.1%	-46% (active)	52.1%	48.2%	-7.55% (active)	13.4%	
COc1cccc(-c2c(C#N)c(-c3ccc(Cl)cc3)nc3n[nH]c(-c4ccc(Cl)cc4)c23)c1	53.1%	33.9%	44.8%	35.2%	71.8%	56.2%	39.1%	100%	23.7%	2.7% (active)	16.3%	7.25% (active)	48.3%	69%	26.5%	43.9%	65.2%	58%	59.3%	
COc1ccc2cc([C@H](C)C(=O)N/N=C/c3ccc(Br)cc3)ccc2c1	109%	94.2%	97.2%	83.3%	101%	106%	87.2%	107%	101%	86.6%	87.3%	105%	105%	100%	100%	97.7%	102%	114%	98.2%	
C=C1CC[C@@H]2[C@]3(C)COC(c4cn[nH]c4-c4ccccc4)O[C@@H]3CC[C@@]2(C)[C@@H]1C/C=C1/C(=O)OCC1O (stereo partly drawn)	73.8%	-45.2% (active)	21.9%	-0.824% (active)	-8.55% (active)	11%	11.4%	137%	2.72% (active)	4.6% (active)	-18.9% (active)	-28.6% (active)	33%	22.6%	11.5%	107%	30.6%	34.7%	37.8%	
N/C(=N\c1nc2ccccc2s1)NC(=O)NCCCCCCO	50.1%	19.6%	45.5%	43.5%	51.2%	39.5%	32%	61%	60.3%	4.34% (active)	32.4%	46%	50.7%	74.5%	17.8%	59.1%	61.5%	61.8%	24.3%	
C=C1CC[C@@H]2[C@]3(C)COC(c4ccccc4)O[C@@H]3CC[C@@]2(C)[C@@H]1C/C=C1/C(=O)OCC1OC(C)=O (stereo partly drawn)	-61.5% (active)	21.8%	-96.9% (active)	-94.1% (active)	-21.2% (active)	-100% (active)	20.6%	129%	-29.3% (active)	-28.7% (active)	-32.8% (active)	-42.4% (active)	-64.9% (active)	-78.5% (active)	0.176% (active)	93.7%	-51.3% (active)	-88.2% (active)	-73.1% (active)	61.5%
COc1ccc([C@H](C)Nc2nc(Cl)nc3ccccc23)cc1	70.2%	19.2%	47.9%	47.1%	66.9%	54.3%	56.4%	108%	34.9%	20.8%	17.9%	23.6%	56.4%	54.7%	62.9%	70.5%	63.2%	78.7%	21.5%	
CC(C)CCNC(=O)N/C(N)=N/c1nc2ccccc2s1	86.4%	28.3%	73.6%	73.7%	88.3%	58.4%	52.1%	116%	59.1%	29.6%	34.4%	38.2%	70.7%	93%	48.7%	87.9%	76.6%	80.4%	56.6%	
O=C(/C=C/c1ccc(-c2ccccc2)cc1)c1nc2ccccc2n1Cc1ccc(F)cc1	56.6%	34.4%	53.9%	47.6%	55.8%	41.3%	49.5%	110%	11.9%	-12.8% (active)	1.5% (active)	-2.77% (active)	46%	43.5%	55.2%	82.2%	55.7%	28.8%	49.6%	
